# Measured values from PubChem BioAssay (NCATS).
# Inconclusive results are not listed. The source made the active and inactive calls. The call rests on the fitted dose curve; in most records, active means well fitted cell-killing curve with a large enough effect; inconclusive means small, poorly fitted or top-dose-only effect, or effect the other way; inactive means no such curve, though single readings can be large or run the other way.
# Test: Quantitative highthroughput screen to assess conditional lethalithy of SEM cells grown in Human Plasma-Like Medium with dialyzed fetal bovine serum (HPLM+ds) (AID 1963882)
# Conditions: SEM B-ALL cells in HPLM+ds, CellTiter-Glo viability, 48 h; series mostly up to 45.8 µM
# In short: (§1)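 Each medium arm—HPLM with 10% dialyzed FBS, or RPMI1640 with 5 mM glucose and 10% untreated or dialyzed FBS—was screened against an 11-point, 3-fold compound titration for 48 h at 37 °C, with CellTiter-Glo luminescence as endpoint.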
# Further: nearly all actives have a fitted effect of over 35% in size.
# Potency means the concentration at half of the fitted maximal effect.
row,SMILES,Potency
1,Fc1ccc([C@@H]2CCNC[C@H]2COc2ccc3c(c2)OCO3)cc1,14.8 µM (active)
2,CS(=O)(=O)Oc1ccc2c(NC(N)=O)c(C(=O)c3ccc(Cl)cc3Cl)oc2c1,inactive
3,CC(C)N(CC[C@H](c1ccccc1)c1cc(CO)ccc1O)C(C)C,inactive
4,CN(C)CCOc1ccc(C(=C(CCCl)c2ccccc2)c2ccccc2)cc1,5.9 µM (active)
5,Cc1cn2c(-c3cn[nH]c3)cnc2c(Nc2ccc(C(=O)N3CCNCC3)cc2F)n1,13.2 µM (active)
6,CO[C@H]1C[C@@H]2CC[C@@H](C)[C@@](O)(O2)C(=O)C(=O)N2CCCC[C@@H]2C(=O)O[C@H]([C@H](C)C[C@@H]2CC[C@H](OCCO)[C@H](OC)C2)CC(=O)[C@H](C)C=C(C)[C@@H](O)[C@@H](OC)C(=O)[C@H](C)C[C@H](C)C=CC=CC=C1C,0.59 µM (active)
7,CCOc1ccccc1N=Nc1c(C)[nH]n(-c2nc(-c3ccccc3)cs2)c1=O,5.26 µM (active)
8,CC[C@H](CC[C@@H](C)[C@H]1CC[C@H]2[C@@H]3CC=C4C[C@@H](O)CC[C@]4(C)[C@@H]3CC[C@]12C)C(C)C,inactive

# Test: Quantitative highthroughput screen to assess conditional lethalithy of SEM cells grown in RPMI1640 with unreated serum (RPMI+s) (AID 1963883)
# Conditions: SEM B-ALL cells, CellTiter-Glo viability, 48 h; series mostly up to 45.8 µM
# In short: as §1
row,SMILES,Potency
1,CON=C(C(=O)N[C@@H]1C(=O)N2C(C(=O)OCOC(=O)C(C)(C)C)=C(C=Cc3scnc3C)CS[C@H]12)c1csc(N)n1,9.35 µM (active)
2,CC[C@@]1([C@@H]2O[C@@H]([C@H]3O[C@@](O)(CO)[C@H](C)C[C@H]3C)C[C@H]2C)CC[C@H]([C@]2(C)CC[C@]3(C[C@H](O)[C@@H](C)[C@@H]([C@@H](C)[C@@H](OC)[C@H](C)C(=O)O)O3)O2)O1,0.457 µM (active)
3,CCCCC[C@H](O)C=C[C@H]1[C@H](O)CC(=O)[C@H]1CCCCCCC(=O)O,4.18 µM (active)
4,C[C@]12CC[C@@H]3c4ccc(O)cc4CC[C@H]3[C@H]1CC[C@H]2O,18.7 µM (active)
5,COc1cc2nc(-c3cc(F)ccc3O)nc(N[C@@H]3CNC[C@@H]3C(C)(C)O)c2cc1OC,0.469 µM (active)
6,Cc1csc(-c2nnc(Nc3ccc(Oc4ncccc4-c4ccnc(N)n4)cc3)c3ccccc23)c1,0.0166 µM (active)
7,CC(C)=CCCC(C)=CCCC(C)=CCSc1ccccc1C(=O)O,6.62 µM (active)
8,CCOC(=O)N1CCN([N+]([O-])=NOc2ccc([N+](=O)[O-])cc2[N+](=O)[O-])CC1,4.18 µM (active)
9,Fc1ccc([C@@H]2CCNC[C@H]2COc2ccc3c(c2)OCO3)cc1,14.8 µM (active)
10,C[C@@H](Oc1ccc2[nH]nc(C=Cc3cnn(CCO)c3)c2c1)c1c(Cl)cncc1Cl,0.264 µM (active)
11,CS(=O)(=O)Oc1ccc2c(NC(N)=O)c(C(=O)c3ccc(Cl)cc3Cl)oc2c1,inactive
12,CC(C)N(CC[C@H](c1ccccc1)c1cc(CO)ccc1O)C(C)C,inactive
13,CN(C)CCOc1ccc(C(=C(CCCl)c2ccccc2)c2ccccc2)cc1,3.32 µM (active)
14,C[C@@H](Oc1cc(-c2cnn(C3CCNCC3)c2)cnc1N)c1c(Cl)ccc(F)c1Cl,9.35 µM (active)
15,Cc1cn2c(-c3cn[nH]c3)cnc2c(Nc2ccc(C(=O)N3CCNCC3)cc2F)n1,14.8 µM (active)
16,CCOc1ccccc1N=Nc1c(C)[nH]n(-c2nc(-c3ccccc3)cs2)c1=O,6.62 µM (active)
17,CC[C@H](CC[C@@H](C)[C@H]1CC[C@H]2[C@@H]3CC=C4C[C@@H](O)CC[C@]4(C)[C@@H]3CC[C@]12C)C(C)C,inactive
